Measured values taken from PubChem BioAssay AID1159580 (chemical genetic matrix, 2015).
The campaign covered roughly 5,500 compounds. About 2,000 (36%) were called active. Roughly 18% stayed inconclusive and do not appear here. Rule as the data show it: active = normalized growth mostly below about 0.91 (no sharp cut-off); inconclusive = no clear call, values can overlap the other calls; inactive = mostly above about 0.92. The list shows a part of the results.

Test: chemical genetic growth profiling, strain panel (AID 1159580);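 also: tested at 20 µM; growth read once vehicle control cultures reached saturation at 30 °C; 1 = growth at the plate median or of vehicle wells; lower values mean less growth of the strain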
Details: S. cerevisiae deletion strains, growth OD
[1] = locus YHR030C, strain SLT2, stronger effect = lower value
[2] = locus YHR079C, strain IRE1, stronger effect = lower value
[3] = locus YJL095W, strain BCK1, stronger effect = lower value
[4] = locus YJR066W, strain TOR1, stronger effect = lower value
[5] = locus YLR113W, strain HOG1, stronger effect = lower value
[6] = locus YNL183C, strain NPR1, stronger effect = lower value
[7] = locus YOR231W, strain MKK1, stronger effect = lower value
[8] = locus YPL256C, strain CLN2, stronger effect = lower value

Measured: normalized growth

N#C/C(=C\c1ccc(C(F)(F)F)cc1)c1ccc(O)cc1
active: locus YDL214C, strain PRR2, stronger effect = lower value 0.478 | locus YDR477W, strain SNF1, stronger effect = lower value 0.497 | locus YER123W, strain YCK3, stronger effect = lower value 0.508 | locus YER133W, strain GLC7, stronger effect = lower value 0.492 | locus YFR019W, strain FAB1, stronger effect = lower value 0.647 | locus YGR040W, strain KSS1, stronger effect = lower value 0.53 | locus YGR052W, strain FMP48, stronger effect = lower value 0.5 | locus YGR092W, strain DBF2, stronger effect = lower value 0.365 | [1] 0.308 | [2] 0.334 | locus YHR082C, strain KSP1, stronger effect = lower value 0.492 | locus YHR205W, strain SCH9, stronger effect = lower value 0.359 | [3] 0.464 | locus YJL157C, strain FAR1, stronger effect = lower value 0.47 | locus YJR066W, strain TOR1 (second series), stronger effect = lower value 0.29 | [4] 0.435 | locus YKL048C, strain ELM1, stronger effect = lower value 0.411 | locus YKL067W, strain YNK1, stronger effect = lower value 0.525 | locus YKL101W, strain HSL1, stronger effect = lower value 0.465 | locus YKL203C, strain TOR2, stronger effect = lower value 0.428 | [5] 0.431 | locus YLR133W, strain CKI1, stronger effect = lower value 0.498 | locus YLR403W, strain SFP1, stronger effect = lower value 0.445 | locus YML070W, strain DAK1, stronger effect = lower value 0.535 | locus YMR205C, strain PFK2 (second series), stronger effect = lower value 0.54 | locus YNL020C, strain ARK1, stronger effect = lower value 0.45 | [6] 0.467 | locus YNL307C, strain MCK1 (second series), stronger effect = lower value 0.395 | locus YOL136C, strain PFK27, stronger effect = lower value 0.492 | locus YOR061W, strain CKA2, stronger effect = lower value 0.43 | locus YOR119C, strain RIO1, stronger effect = lower value 0.498 | [7] 0.469 | locus YPL031C, strain PHO85, stronger effect = lower value 0.421 | locus YPL153C, strain RAD53, stronger effect = lower value 0.444 | locus YPL204W, strain HRR25, stronger effect = lower value 0.453 | [8] 0.427
inactive: locus YAR019C, strain CDC15, stronger effect = lower value 0.969 | locus YBL105C, strain PKC1, stronger effect = lower value 0.968 | locus YBR135W, strain CKS1, stronger effect = lower value 0.965 | locus YBR136W, strain MEC1, stronger effect = lower value 0.97 | locus YBR160W, strain CDC28, stronger effect = lower value 0.976 | locus YDL017W, strain CDC7, stronger effect = lower value 0.966 | locus YDL028C, strain MPS1, stronger effect = lower value 0.976 | locus YDL101C, strain DUN1, stronger effect = lower value 0.979 | locus YDL108W, strain KIN28, stronger effect = lower value 0.972 | locus YDL132W, strain cdc53, stronger effect = lower value 0.973 | locus YDR052C, strain DBF4, stronger effect = lower value 0.988 | locus YDR054C, strain cdc34, stronger effect = lower value 0.96 | locus YDR226W, strain ADK1, stronger effect = lower value 0.969 | locus YFL009W, strain cdc4, stronger effect = lower value 0.967 | locus YFL029C, strain CAK1, stronger effect = lower value 0.978 | locus YFR003C, strain YPI1, stronger effect = lower value 0.971 | locus YFR028C, strain CDC14, stronger effect = lower value 0.964 | locus YIL147C, strain SLN1, stronger effect = lower value 0.974 | locus YJL128C, strain PBS2, stronger effect = lower value 0.913 | locus YJR016C, strain ILV3, stronger effect = lower value 0.974 | locus YKL193C, strain SDS22, stronger effect = lower value 0.972 | locus YMR001C, strain CDC5, stronger effect = lower value 0.96 | locus YMR277W, strain FCP1, stronger effect = lower value 0.963 | locus YNL006W, strain LST8, stronger effect = lower value 0.959 | locus YNL161W, strain CBK1, stronger effect = lower value 0.967 | locus YNL207W, strain RIO2, stronger effect = lower value 0.961 | locus YNL222W, strain SSU72, stronger effect = lower value 0.964 | locus YOL078W, strain AVO1, stronger effect = lower value 0.973 | locus YOR329C, strain SCD5, stronger effect = lower value 0.962 | locus YPL209C, strain IPL1, stronger effect = lower value 0.965 | locus YPR025C, strain CCL1, stronger effect = lower value 0.971 | locus YPR106W, strain ISR1, stronger effect = lower value 0.965 | locus YPR111W, strain DBF20, stronger effect = lower value 0.953 | strain NNK1, stronger effect = lower value 0.95 | strain TSCII, stronger effect = lower value 0.967

CC(O)Cn1cnc2c1c(=O)n(C)c(=O)n2C (centres undefined)
inactive: [1] 1.05 | [2] 1.07 | [3] 1.05 | [4] 0.991 | [5] 1.04 | [6] 1 | [7] 1.03 | [8] 1.04
